Rows were chosen to be rich in hits. Some 3.4% of all compounds tested hit in one or more screens of this group.
MITF inh: blocks human microphthalmia-associated transcription factor | O75030 | AlphaScreen MITF homodimerization, bead proximity signal | inhibition, % at 2.6 µM | 650,000 compounds, 0.91% hits; in the data active = inhibition above about 50%
Target sequence (O75030 whole entry, looked up): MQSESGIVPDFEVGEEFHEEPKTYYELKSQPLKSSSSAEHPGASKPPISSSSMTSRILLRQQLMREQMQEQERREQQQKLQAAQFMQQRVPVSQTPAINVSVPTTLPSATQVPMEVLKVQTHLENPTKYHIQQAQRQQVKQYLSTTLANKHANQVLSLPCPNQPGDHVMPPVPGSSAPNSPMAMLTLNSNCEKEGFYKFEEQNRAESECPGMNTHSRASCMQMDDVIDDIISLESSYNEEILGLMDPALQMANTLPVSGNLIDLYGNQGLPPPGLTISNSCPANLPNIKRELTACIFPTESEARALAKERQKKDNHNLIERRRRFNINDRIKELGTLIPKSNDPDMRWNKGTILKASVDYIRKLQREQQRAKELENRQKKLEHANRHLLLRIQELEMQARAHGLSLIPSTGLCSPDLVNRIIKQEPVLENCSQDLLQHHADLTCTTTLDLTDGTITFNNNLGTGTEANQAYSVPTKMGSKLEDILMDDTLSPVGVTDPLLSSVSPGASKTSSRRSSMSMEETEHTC
FBW7 activator: activators of human E3 ligase FBW7; normalized activity (activation), % at 26.1 µM; AID 1259310; Q969H0; AlphaScreen FBW7–phospho-cyclin E peptide binding, activator screen; 650,000 compounds, 0.13% hits; in the data active = normalized activity above about 1.9%;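 also: purified mutant Fbw7 with reduced substrate affinity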
GPR151 ag: activators of human GPR151; 650,000 compounds, 1% hits; Q8TDV0; PathHunter beta-arrestin GPR151 cells, luminescence; AID 1508602; activation, % at 11.2 µM; in the data active = activation above about 4.9%
TEAD-YAP block: TEAD-YAP interaction inhibition | HEK-TIYL cells, TEAD-Gal4/YAP UAS-luciferase luminescence | inhibition, % at 9.12 µM | 640,000 compounds, 1.4% hits; in the data active = inhibition above about 32%
Numbers stand for hits; i = inactive; nt = no result shown.

SMILES | MITF inh | FBW7 activator | GPR151 ag | TEAD-YAP block
c1ccc(CCNc2ccc3ncc(-c4ccc5c(c4)OCO5)n3n2)nc1 | i | i | i | 48.0
O=C(Nc1ccc(NC(=O)C2CC2)cn1)c1ccco1 | i | i | i | 48
COc1cccc(-c2cc3nc4c(c(NCc5cccnc5)n3n2)CCC4)c1 | i | i | i | 42.2
CCC(C)(C(=O)NC1CCCC1)N(Cc1ccco1)C(=O)CNC(C)=O (centres undefined) | i | i | i | i
O=C(Nc1cccc(OC(=O)c2ccc(F)c(S(=O)(=O)N3CCOCC3)c2)c1)c1ccccc1 | i | i | i | 32.2
N=C1C(c2nc3ccccc3[nH]2)=C(O)CN1c1ccc(F)cc1 | i | i | i | i
COc1cccc(-c2noc(/C=C/c3ccc(OC)c(OC)c3)n2)c1 | i | i | i | i
Cc1cc(NCCc2ccc(O)cc2)nc(Nc2ccc(N3CCOCC3)cc2)n1 | i | i | i | 62.4
O=C1/C(=C\c2ccco2)CCC/C1=C\c1ccco1 | 83 | i | i | i
COc1ccc(Cl)cc1C(=O)N/C(=C\c1cccc([N+](=O)[O-])c1)C(=O)Nc1ccc(C)c(Cl)c1 | i | i | i | i
COc1ccc(/C=C2\C(=O)ON=C2C)cc1O | 52 | i | i | i
CCC(=O)Nc1ccc(C(=O)COC(=O)CCCc2nc3ccccc3s2)cc1 | i | i | i | i
O=C(NC1CCCC1)c1cc(COc2ccc3ncccc3c2)on1 | i | i | i | 40
COc1ccc(CCNC(=O)CCn2c(SCC(=O)N3CCN(c4ccccc4)CC3)nc3ccccc3c2=O)cc1OC | i | i | i | i
CN1CCN(C(c2ccncc2)c2ccc3cccnc3c2O)CC1 (centres undefined) | 70 | i | i | i
Cc1cccc(-n2ncc3c(N4CCOCC4)ncnc32)c1 | i | i | i | 93.3
CCCCNC(=O)c1cc(S(=O)(=O)N2CCOCC2)ccc1Sc1ccc(Br)cc1 | i | i | i | i
CCOc1cc([N+](=O)[O-])cc(/C=N/NC(=O)c2cc(C(C)(C)C)[nH]n2)c1O | 66.4 | i | i | i
CN(C)c1ccc(/C=C2\Oc3c(ccc(O)c3O)C2=O)cc1 | 54.9 | i | i | i
CC(C(=O)O/N=C(\N)c1ccccc1)c1ccc([N+](=O)[O-])cc1 (centres undefined) | i | i | i | i
CCOC(=O)c1[nH]ncc1[N+](=O)[O-] | i | i | i | i
CCCCOc1cccc(OCCCN2CCN(C)CC2)c1 | i | i | i | i
Cc1cc(NS(=O)(=O)c2ccc(NC(=O)CCCOc3ccccc3)cc2)no1 | i | i | i | i
COc1ccccc1NC(=O)Cn1c(-c2nonc2N)nc2ccccc21 | i | i | i | 65
CC1=C(C(=O)OCC(C)C)C(c2cccc([N+](=O)[O-])c2)C2=C(CC(c3cccs3)CC2=O)N1 (centres undefined) | i | i | i | i
SMILES | MITF inh | FBW7 activator | GPR151 ag | TEAD-YAP block
COc1cccc(/C=N/NC(=O)CSc2cc(C)nc3ccc(C)cc23)c1O | i | i | i | 44
c1ccc(CNc2ncnc3ccccc23)cc1 | i | i | i | 51.4
CC1(C2CC3C=CC2C3)OC(=O)N2CCNC21C (centres undefined) | i | i | i | i
Cc1sc2ncnc(Nc3ccc(Cl)cc3)c2c1C | i | i | i | i
CCOc1ccc2nc(N3CCC(C(=O)O)CC3)sc2c1 | i | i | i | 58
CCCCC(=O)N/N=C(\C)CC(=O)Nc1cccc(I)c1 | i | i | i | i
CC[n+]1c(/C=C/c2ccc(N(C)C)cc2)sc2cc(C)ccc21 | i | i | i | 89
CCN1CCN(CCCOc2cccc(C(C)C)c2)CC1 | i | i | i | i
Oc1ccc(Nc2nc(-c3ccc(Cl)cc3)cs2)cc1 | i | nt | i | nt
CNC(=O)C(=O)NCC1CCCN1S(=O)(=O)c1ccccc1 (centres undefined) | i | i | i | i
O=C(c1ccc2cncc(-c3cc4ccccc4o3)c2n1)N1CCOCC1 | i | i | i | i
OC[C@@H]1CCCN1c1ccnc2c(-c3ccccc3Cl)cnn12 | i | i | i | 48
O=[N+]([O-])c1cccc(/C=C/c2ccc3cccc(O)c3n2)c1 | i | i | i | i
Cc1ccc(-c2cc(C(=O)N/N=C/c3cccc(O)c3)[nH]n2)cc1 | i | i | i | 35
Cc1cc(C)c(C(N)=O)c(SCC(=O)Nc2nccs2)n1 | i | i | i | i
Cc1cccc2c1CC(C)(C)NC2=S | i | i | i | i
COCCNC(=O)c1ccc2c(c1)N=C(C)c1cc(Cl)ccc1S2 | i | i | i | 57
Cc1nc2c(-c3ccc(Cl)cc3)c(C)nn2c(N)c1-c1ccccc1 | i | i | i | 34
CC(=O)CN(c1ccc2c3c(cccc13)CC2)S(C)(=O)=O | i | i | i | i
CCCc1ccc2c(n1)sc1c(=O)oc(C)nc12 | i | i | i | i
COc1ccc(N(C(C)C(=O)Nc2ccc(-c3nc4ccc(C)cc4s3)cc2)S(C)(=O)=O)cc1 (centres undefined) | i | i | i | i
